According to PubChem BioAssay (NCATS):
Several values for one entry are separate records, joined by “and”; a condition that tells them apart may be missing. Equal entries are not always repeated. Records with an inconclusive call do not appear. Activity calls are given as the source filed them. Calls follow the shape of the dose curve; as a rule, active = well fitted inhibition curve with a large enough effect; inconclusive = small, poorly fitted or top-dose-only effect; inactive = flat fitted curve, though single readings scatter.

Experiments:
CRL-7250 = normal cell line; experiment: Cytotoxic Profiling of Annotated Libraries Using Quantitative High-Throughput Screening (AID 1296008); settings: Five cell lines viability, CellTiter-Glo ATP luminescence, 48-72 h; max response: stronger effect = lower value; as to max response: % is scaled to controls: 0 for no effect and ±100 for the full control effect
In short: (§1)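 Cytotoxicity was measured as CellTiter-Glo ATP luminescence, read after 10 min at room temperature. Compound treatment of the cells lasted 48 or 72 hr at 37 degrees Celsius in a qHTS format.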

HEK293 = experiment: as above; settings: Five cell lines viability, CellTiter-Glo ATP luminescence, 48-72 h; max response: stronger effect = lower value
In short: as §1

HaCat [1] = experiment: as above; settings: Five cell lines viability, CellTiter-Glo ATP luminescence, 48-72 h; max response: stronger effect = lower value
In short: as §1

KB-3-1 = experiment: as above; settings: Five cell lines viability, CellTiter-Glo ATP luminescence, 48-72 h; max response: stronger effect = lower value
In short: as §1

NIH3T3 = experiment: as above; settings: Five cell lines viability, CellTiter-Glo ATP luminescence, 48-72 h; max response: stronger effect = lower value
In short: as §1

HACAT [2] = experiment: qHTS assay to identify novel small-molecules to repurpose for Merkel cell carcinoma treatment (AID 1296009); settings: MCC and control cell lines, CellTiter-Glo viability, 72 h; at 44.8 µM (top of the series) unless noted
In short: (§2)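 Cell viability, measured as CellTiter-Glo luminescence, was normalized between DMSO and no-cell wells. The cells had been exposed to 8- or 11-point compound dilutions for 72 hr at 37 degree celsius.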

HEK293T = experiment: as above; settings: MCC and control cell lines, CellTiter-Glo viability, 72 h; series mostly up to 44.8 µM
In short: as §2
Also: nearly all actives have a fitted effect of over 60% in size.

O=C(/C=C/c1ccc(O)cc1)OC[C@H]1O[C@@H](OC(=O)/C=C/c2ccccc2)[C@H](O)[C@@H](O)[C@@H]1O
inactive: outcome (CRL-7250) | outcome (HEK293) | outcome (HaCat [1]) | max response (KB-3-1) -1.64% | outcome (NIH3T3) | outcome (HACAT [2]) inactive [at 17.4 µM] | Potency (HEK293T)

CC(=C/C(=O)O)/C=C/[C@]1(O)[C@@]2(C)CO[C@]1(C)C[C@H](O[C@@H]1O[C@H](CO)[C@@H](O)[C@H](O)[C@H]1O)C2
inactive: max response (CRL-7250) 1.76% | outcome (HEK293) | outcome (HaCat [1]) | max response (KB-3-1) 0.594% | max response (NIH3T3) -8.59% | outcome (HACAT [2]) inactive [at 17.4 µM] | Potency (HEK293T)

C/C1=C\C[C@H](O[C@@H]2O[C@H](CO)[C@@H](O)[C@H](O)[C@H]2O)/C(C)=C/[C@H]2OC(=O)[C@H](C)[C@@H]2CC1
inactive: max response (CRL-7250) -3.83% | outcome (HEK293) | outcome (HaCat [1]) | max response (KB-3-1) 8.78% | outcome (NIH3T3) | outcome (HACAT [2]) inactive [at 17.4 µM] | Potency (HEK293T)

Cc1nn(C)c(COc2ccc(N3CCN(S(=O)(=O)N(C)C)CC3)cc2)c1-c1cccc2c(CCCOc3cccc4ccccc34)c(C(=O)O)n(CCN3CCOCC3)c12
inactive: max response (CRL-7250) -5.39% and -9.48% | outcome (HEK293) | outcome (HaCat [1]) | max response (KB-3-1) 3.5% | max response (NIH3T3) -0.0408% | outcome (HACAT [2]) | Potency (HEK293T)

C=C1CCC2(OC1)OC1CC3C4CC=C5CC(O)CC(O[C@@H]6OC[C@@H](O)[C@H](O)[C@H]6O)C5(C)C4CCC3(C)C1(O)C2C (stereo partly drawn)
inactive: outcome (CRL-7250) | outcome (HEK293) | outcome (HaCat [1]) | max response (KB-3-1) -0.359% | outcome (NIH3T3) | outcome (HACAT [2]) inactive [at 17.4 µM] | Potency (HEK293T)

CCC(C)C(=O)O[C@@H]1[C@@H](O)[C@@H](O[C@H]2O[C@H](CO)[C@@H](O)[C@H](O)[C@H]2O)O[C@H](CO)[C@H]1O (stereo partly drawn)
inactive: outcome (CRL-7250) | outcome (HEK293) | outcome (HaCat [1]) | outcome (KB-3-1) | outcome (NIH3T3) | outcome (HACAT [2]) inactive [at 17.4 µM] | Potency (HEK293T)

C[C@@H]1CC[C@H]2C(C)(C)[C@H](O)[C@H](O)C[C@]2(C)[C@@]12Cc1c(O)cc3c(c1O2)CNC3=O
inactive: outcome (CRL-7250) | outcome (HEK293) | outcome (HaCat [1]) | outcome (KB-3-1) | max response (NIH3T3) 3.46% | outcome (HACAT [2]) | Potency (HEK293T)

O=C(NN1CCCCC1)c1nn(-c2ccc(Cl)cc2Cl)c(-c2ccc(C#Cc3ccc(C(F)(F)F)cc3)s2)c1CNS(=O)(=O)N1CCCC1
inactive: max response (CRL-7250) -7.83% | outcome (HEK293) | outcome (HaCat [1]) | max response (KB-3-1) 4.58% | outcome (NIH3T3) | outcome (HACAT [2]) | Potency (HEK293T)

CC1(C)CC(=O)N(CCCCN2CCN(c3ncccn3)CC2)C(=O)C1
inactive: outcome (CRL-7250) | outcome (HEK293) | outcome (HaCat [1]) | max response (KB-3-1) 4.21% | outcome (NIH3T3) | outcome (HACAT [2]) | Potency (HEK293T)

CC(=O)Oc1cc2c(s1)CCN([C@H](C(=O)C1CC1)c1ccccc1F)C2
inactive: max response (CRL-7250) -0.62% | outcome (HEK293) | outcome (HaCat [1]) | outcome (KB-3-1) | max response (NIH3T3) 3.19% | outcome (HACAT [2]) | Potency (HEK293T)

COc1cc(CCc2ccccc2)c(C(=O)O)c2c1CC(C(C)(C)O)O2 (stereo not drawn)
inactive: outcome (CRL-7250) | outcome (HEK293) | outcome (HaCat [1]) | outcome (KB-3-1) | outcome (NIH3T3) | outcome (HACAT [2]) | Potency (HEK293T)

CC(=O)O[C@@H]1C[C@]2(C)[C@@]3(CCC4[C@@]5(C)CC[C@H](O[C@@H]6O[C@H](C(=O)O)[C@@H](O)[C@H](O[C@@H]7O[C@H](CO)[C@H](O)[C@H](O)[C@H]7O[C@@H]7O[C@@H](C)[C@H](O)[C@@H](O)[C@H]7O[C@@H]7OC[C@](O)(CO)[C@H]7O)[C@H]6O[C@@H]6O[C@H](CO)[C@H](O)[C@H](O)[C@H]6O)C(C)(C)C5CC[C@]42C)O[C@@H](O)[C@]12C3CC(C)(C)[C@@H](OC(=O)/C=C/c1ccc(O)c(O)c1)[C@@H]2OC(=O)/C=C/c1ccccc1 (stereo partly drawn)
inactive: max response (CRL-7250) 3.23% | outcome (HEK293) | outcome (HaCat [1]) | outcome (KB-3-1) | outcome (NIH3T3) | outcome (HACAT [2]) inactive [at 9.27 µM] | outcome (HEK293T) inactive [at 9.27 µM]

CC1(C)CC[C@]2(C(=O)O[C@@H]3O[C@H](CO)[C@@H](O)[C@H](O)[C@H]3O)CC[C@]3(C)C(=CCC4[C@@]5(C)C[C@@H](O)[C@H](O)C(CO)(CO)C5CC[C@]43C)C2[C@@H]1O (stereo partly drawn)
inactive: max response (CRL-7250) 3.1% | outcome (HEK293) | outcome (HaCat [1]) | max response (KB-3-1) 8.19% | outcome (NIH3T3) | outcome (HACAT [2]) inactive [at 17.4 µM] | Potency (HEK293T)

O=S(=O)(NC1CCNCC1)c1cc(S(=O)(=O)c2ccccc2)ccc1C(F)(F)F
inactive: max response (CRL-7250) 1.06% | outcome (HEK293) | outcome (HaCat [1]) | max response (KB-3-1) 3.12% | outcome (NIH3T3) | outcome (HACAT [2]) | Potency (HEK293T)

NCCOCCOCCNC(=O)Cc1ccc(Nc2nc(NCc3ccc(F)cc3)nc(NCC3CCCCC3)n2)cc1
inactive: outcome (CRL-7250) | outcome (HEK293) | outcome (HaCat [1]) | outcome (KB-3-1) | outcome (NIH3T3) | outcome (HACAT [2]) | Potency (HEK293T)

CC(=O)OCC(=O)O[C@@H]1[C@H]2[C@@H](OC(=O)c3ccccc3)[C@@H](C)C[C@]2(O)[C@H](OC(C)=O)C2(C)[C@H]3CC(C)(C)C(=O)[C@@H]3CC1(OC(C)=O)[C@@H]2OC(C)=O (stereo partly drawn)
inactive: max response (CRL-7250) -0.187% | outcome (HEK293) | outcome (HaCat [1]) | max response (KB-3-1) 9.67% | outcome (NIH3T3) | outcome (HACAT [2]) inactive [at 17.4 µM] | Potency (HEK293T)

COc1cc(C/C(=C/NC(C)=O)N(CC(=O)Cc2ccccc2)C(C)=O)cc2c1OCO2
inactive: max response (CRL-7250) -6.34% | outcome (HEK293) | outcome (HaCat [1]) | max response (KB-3-1) 7.98% | max response (NIH3T3) 2.9% | outcome (HACAT [2]) inactive [at 17.4 µM] | Potency (HEK293T)

COC(=O)C1=C[C@@H](O)[C@@H](O)[C@H](O[C@@H]2O[C@H](COC(=O)/C=C/c3ccccc3)[C@@H](O)[C@H](O)[C@H]2O)C1
inactive: outcome (CRL-7250) | outcome (HEK293) | outcome (HaCat [1]) | max response (KB-3-1) 3.55% | outcome (NIH3T3) | outcome (HACAT [2]) inactive [at 17.4 µM] | Potency (HEK293T)

CC(C)C1=CC2=CCC3[C@](C)(CCC[C@@]3(C)C(=O)O)C2CC1=O (stereo partly drawn)
inactive: outcome (CRL-7250) | outcome (HEK293) | max response (HaCat [1]) 1.19% | max response (KB-3-1) 8.65% | outcome (NIH3T3) | Potency (HEK293T)

O=C(COc1ccc(Cl)cc1)NC1CCC(NC(=O)COc2ccc(Cl)cc2)CC1 (stereo not drawn)
inactive: max response (CRL-7250) 2.66% | outcome (HEK293) | outcome (HaCat [1]) | max response (KB-3-1) -4.12% | max response (NIH3T3) -4.22% | outcome (HACAT [2]) | Potency (HEK293T)

CC[C@H]1OC(=O)[C@H](C)[C@@H](OC2C[C@@](C)(OC)[C@@H](O)[C@H](C)O2)[C@H](C)[C@@H](OC2O[C@H](C)C[C@H](NC)[C@H]2O)[C@](C)(O)C[C@@H](C)CN(C)[C@H](C)[C@@H](O)[C@]1(C)O (stereo partly drawn)
inactive: outcome (CRL-7250) | outcome (HEK293) | outcome (HaCat [1]) | max response (KB-3-1) -2.3% | max response (NIH3T3) -0.0862% | outcome (HACAT [2]) | Potency (HEK293T)

CC(=O)OCC1=C[C@H](O)[C@@H]2C(C(=O)O)=CO[C@@H](O[C@@H]3O[C@H](CO)[C@@H](O)[C@H](O)[C@H]3O)[C@H]12
inactive: outcome (CRL-7250) | outcome (HEK293) | outcome (HaCat [1]) | max response (KB-3-1) -1.91% | outcome (NIH3T3) | outcome (HACAT [2]) inactive [at 17.4 µM] | Potency (HEK293T)

C/C=C/C=C/C(CC(=O)O)Nc1ccc(C=O)cc1 (stereo not drawn)
inactive: outcome (CRL-7250) | outcome (HEK293) | outcome (HaCat [1]) | max response (KB-3-1) 5.57% | max response (NIH3T3) 3.97% | outcome (HACAT [2]) | Potency (HEK293T)

C[C@@]12C[C@]3(O)O[C@H](O1)[C@]1(COC(=O)c4ccccc4)[C@H]3C[C@@]12O[C@@H]1O[C@H](COC(=O)c2ccccc2)[C@@H](O)[C@H](O)[C@H]1O
inactive: max response (CRL-7250) -3.18% | outcome (HEK293) | outcome (HaCat [1]) | max response (KB-3-1) 1.05% | max response (NIH3T3) 1.22% | outcome (HACAT [2]) inactive [at 17.4 µM] | Potency (HEK293T)

CCC(C)(O)C(O)C(=O)OCc1ccc(O[C@@H]2O[C@H](CO)[C@@H](O)[C@H](O)[C@H]2O)c(OC)c1 (stereo partly drawn)
inactive: max response (CRL-7250) 0.769% | outcome (HEK293) | outcome (HaCat [1]) | max response (KB-3-1) 4.31% | outcome (NIH3T3) | outcome (HACAT [2]) inactive [at 17.4 µM] | Potency (HEK293T)

COC(=O)C1=CO[C@@H](O[C@@H]2O[C@H](CO)[C@@H](O)[C@H](O)[C@H]2O)[C@@H]2[C@@H](C(=O)OC)[C@@H](O)C(O)[C@H]12 (stereo partly drawn)
inactive: max response (CRL-7250) -2.23% | outcome (HEK293) | outcome (HaCat [1]) | max response (KB-3-1) 0.336% | max response (NIH3T3) 1.13% | outcome (HACAT [2]) inactive [at 17.4 µM] | Potency (HEK293T)

C/C=C1\[C@H](O[C@@H]2O[C@H](CO)[C@@H](O)[C@H](O)[C@H]2O)OC=C(C(=O)OC)[C@H]1CC(=O)OC
inactive: outcome (CRL-7250) | outcome (HEK293) | outcome (HaCat [1]) | max response (KB-3-1) 5.8% | outcome (NIH3T3) | outcome (HACAT [2]) inactive [at 17.4 µM] | Potency (HEK293T)
